PKA-R2B act = activates the human PKA-R2B holoenzyme complex; activation, % at 11.4 µM; AID 504700; PKA-R2B holoenzyme dissociation, Cy5-IP20 fluorescence polarization; R2B truncated from residue 108, S112A mutant; 0% DMSO only, 100% 113 µM cGMP; 340,000 tested, 0.079% active;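 active = activation above a cutoff set at the mean over all compounds plus 3 SD, cut at about 18% in these data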;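 also: higher means more holoenzyme dissociation and a rise in polarization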
Target sequence (P31323 whole entry, looked up, other chains not shown, the tested form may be a part): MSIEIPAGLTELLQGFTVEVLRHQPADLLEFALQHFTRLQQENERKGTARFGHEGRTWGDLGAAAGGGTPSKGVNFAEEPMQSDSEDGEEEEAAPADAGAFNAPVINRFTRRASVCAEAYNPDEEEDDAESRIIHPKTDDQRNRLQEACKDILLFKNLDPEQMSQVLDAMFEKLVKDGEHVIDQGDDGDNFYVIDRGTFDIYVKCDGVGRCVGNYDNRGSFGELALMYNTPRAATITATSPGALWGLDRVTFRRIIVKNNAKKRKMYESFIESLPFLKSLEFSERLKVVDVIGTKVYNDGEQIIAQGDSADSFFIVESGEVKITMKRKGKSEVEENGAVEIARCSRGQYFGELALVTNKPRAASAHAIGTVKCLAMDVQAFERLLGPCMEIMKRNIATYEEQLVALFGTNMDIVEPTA
PAFAH1B3 FP inh = blocks human PAF acetylhydrolase 1B catalytic subunit 3; Q15102; recombinant PAFAH1B3, FP-rhodamine probe, fluorescence polarization; inhibition, % at 3.39 µM; 340,000 tested, 0.28% active;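 active = inhibition above the screen-wide average of all tested compounds plus 3 SD, cut at about 25% in these data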;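 also: 0% = enzyme with DMSO only and 100% = wells lacking PAFAH1B3 protein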
PAFAH1B2 inh = PAFAH1B2 (human) inhibition; P68402; recombinant PAFAH1B2, FP-rhodamine activity probe, fluorescence polarization; inhibition, % at 3.39 µM; 340,000 tested, 1.2% active;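 active = inhibition above the mean of all tested compounds plus 3 SD, cut at about 24% in these data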;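 also: 0% = enzyme with DMSO and 100% = wells lacking PAFAH1B2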
Target sequence (P68402 whole entry, looked up): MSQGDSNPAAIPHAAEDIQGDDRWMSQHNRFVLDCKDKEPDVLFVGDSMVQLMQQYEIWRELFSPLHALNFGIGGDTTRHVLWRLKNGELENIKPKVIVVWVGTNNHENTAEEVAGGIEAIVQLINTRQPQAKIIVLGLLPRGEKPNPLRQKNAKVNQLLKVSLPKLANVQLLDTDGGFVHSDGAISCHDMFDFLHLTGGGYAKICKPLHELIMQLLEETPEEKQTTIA
pPAFAH inh = pPAFAH (human) enzyme inhibition; Q13093; AID 463082; 330,000 tested, 1.5% active; recombinant pPAFAH, FP-rhodamine probe fluorescence polarization; inhibition, % at 3.39 µM;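 active = inhibition above the mean inhibition across the screen plus 3 SD, cut at about 25% in these data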;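 also: inhibitors block binding of the rhodamine activity-based probe so polarization drops; 0% = enzyme with DMSO and 100% = wells lacking pPAFAH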
PKA-R1A act = activates the PKA-R1A holoenzyme complex. P00514+P68181. PKA-R1A dissociation, Cy5-IP20 fluorescence polarization; scaled: DMSO 0%, 113 µM cGMP 100%. activation, % at 11.4 µM. 340,000 tested, 0.083% active;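 active = percent activation above the mean of all tested compounds plus 3 SD, cut at about 19% in these data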;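 also: higher means more PKAc released from R1A so a rise in polarization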
PAFAH2 inh = PAFAH2 (human) inhibition; Q99487; recombinant PAFAH2, FP-rhodamine activity probe, fluorescence polarization; inhibition, % at 3.39 µM; 340,000 tested, 0.99% active; AID 492956;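 active = inhibition above the mean over all tested compounds plus 3 SD, cut at about 30% in these data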;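 also: inhibitors block probe labeling of enzyme so polarization drops; 0% = enzyme with DMSO and 100% = wells lacking PAFAH2 protein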
An asterisk follows results filed as active. A selection: hits, their analogues and other compounds. The true share with any hit is near 2.6%.

O=S(=O)(c1ccc(Cl)cc1)N1CCC(n2cccc2)CC1 was read as PKA-R2B act 5.1, PAFAH1B3 FP inh 2.0, PAFAH1B2 inh 28.7*, pPAFAH inh 4.0, PKA-R1A act -7.5 and PAFAH2 inh 1.4.
`Cc1ccc(NC(=O)CSc2nnc(CCC(=O)O)c(=O)[nH]2)cc1` gave PKA-R2B act -0.4, PAFAH1B3 FP inh -0.6, PAFAH1B2 inh -0.1, pPAFAH inh -2.9, PKA-R1A act -6.8 and PAFAH2 inh -0.9.
For Cc1ccc(NC2=C/C(=N/S(=O)(=O)c3cccs3)c3ccccc3C2=O)cc1C the results were PKA-R2B act 10.4, PAFAH1B3 FP inh 9.7, PAFAH1B2 inh -2.9, pPAFAH inh -1.8, PKA-R1A act -3.6 and PAFAH2 inh 1.1.
For CN(Cc1nc(-c2cnccn2)no1)CC1(c2ccccc2)CC1(C)C (stereo not drawn) the results were PKA-R2B act -5.0, PAFAH1B3 FP inh 8.9, PAFAH1B2 inh 25.7*, pPAFAH inh 5.3, PKA-R1A act 0.2 and PAFAH2 inh -3.7.
For COc1ccc(/C=N/NC(=O)c2cccnc2)c2ccccc12 the results were PKA-R2B act -10.3, PAFAH1B3 FP inh 198.6*, PAFAH1B2 inh 154.8*, pPAFAH inh 3.0, PKA-R1A act 1.3 and PAFAH2 inh active.
`O=C(CSc1nc2ccccc2s1)Nc1cc(S(=O)(=O)N2CCOCC2)ccc1O` gave PKA-R2B act -5.1, PAFAH1B3 FP inh 18.7, PAFAH1B2 inh 86.7*, pPAFAH inh 18.4, PKA-R1A act 3.4 and PAFAH2 inh 84.5*.
Screening COc1ccnc(N2CCN(c3cccc(C(F)(F)F)c3)CC2)c1C#N returned PKA-R2B act -3.1, PAFAH1B3 FP inh -4.1, PAFAH1B2 inh -4.4, pPAFAH inh -1.3, PKA-R1A act -2.4 and PAFAH2 inh -2.9.
Screening CN(C)c1ccc(/C=N/NC(=S)NCc2ccccc2)cc1 returned PKA-R2B act -5.7, PAFAH1B3 FP inh 8.7, PAFAH1B2 inh 2.7, pPAFAH inh 17.5, PKA-R1A act -11.6 and PAFAH2 inh -5.9.
Screening CC(/C=C1\SC(=S)N(NS(=O)(=O)c2ccccc2)C1=O)=C\c1ccccc1 returned PKA-R2B act 7.4, PAFAH1B3 FP inh 8.6, PAFAH1B2 inh 38.8*, pPAFAH inh 10.4, PKA-R1A act -10.0 and PAFAH2 inh 7.2.
`O=C(CNc1ccc(Cl)cc1)NNC(=S)NCc1ccccc1` gave PKA-R2B act 3.4, PAFAH1B3 FP inh 1.1, PAFAH1B2 inh 9.1, pPAFAH inh 5.3, PKA-R1A act 3.8 and PAFAH2 inh -4.1.
Screening CC(=O)Oc1ccc2c(=O)c(Oc3ccccc3)coc2c1OC(C)=O returned PKA-R2B act -12.1, PAFAH1B3 FP inh -0.8, PAFAH1B2 inh -1.3, pPAFAH inh 31.1*, PKA-R1A act -18.4 and PAFAH2 inh 46.1*.
Screening CCNC(=O)n1nccc1C(C)Oc1cccc(C(F)(F)F)c1 (stereo not drawn) returned PKA-R2B act -10.2, PAFAH1B3 FP inh 3.2, PAFAH1B2 inh 3.2, pPAFAH inh 0.5, PKA-R1A act -5.1 and PAFAH2 inh 3.7.
`Clc1ccccc1Cn1c(/C=C/c2ccco2)nc2ccccc21` gave PKA-R2B act -4.0, PAFAH1B3 FP inh 5.5, PAFAH1B2 inh -5.7, pPAFAH inh 30.7*, PKA-R1A act -7.3 and PAFAH2 inh -3.3.
For CCCCN(C(=O)C1CC(=O)N(c2ccc(CC)cc2)C1)c1c(N)n(CCC)c(=O)[nH]c1=O (stereo not drawn) the results were PKA-R2B act 2.9, PAFAH1B3 FP inh 2.6, PAFAH1B2 inh -0.7, PKA-R1A act 5.2 and PAFAH2 inh 3.7.
Screening O=C(NC(=S)NNC(=O)c1ccccc1O)c1cccnc1 returned PKA-R2B act 3.5, PAFAH1B3 FP inh 25.5*, PAFAH1B2 inh 19.2, pPAFAH inh 15.9, PKA-R1A act -4.7 and PAFAH2 inh 59.9*.
N#CCC(=O)Nc1ccc(C(=O)OCC(=O)N2CCCC2=O)cc1 was read as PKA-R2B act -3.6, PAFAH1B3 FP inh 5.5, PAFAH1B2 inh -2.8, pPAFAH inh -0.9, PKA-R1A act -6.2 and PAFAH2 inh 4.9.
Screening Cc1nc(NC(=O)c2ccccc2)sc1-c1csc(Nc2ccc(C(=O)O)cc2)n1 returned PKA-R2B act 10.3, PAFAH1B3 FP inh 29.3*, PAFAH1B2 inh 15.8, PKA-R1A act -0.2 and PAFAH2 inh 32.2*.
CN(NS(=O)(=O)c1ccc(F)cc1)c1ncc(C(F)(F)F)cc1Cl was read as pPAFAH inh 2.5.
Cc1ccc(S(=O)(=O)N2[C@@H](c3ccc(C(C)(C)C)cc3)C(C(=O)O)=CC[C@H]2c2cccc(Cl)c2)cc1 was read as PKA-R2B act -4.5, PAFAH1B3 FP inh -3.3, PAFAH1B2 inh 78.1*, pPAFAH inh 17.8, PKA-R1A act 5.8 and PAFAH2 inh 5.5.
`Cc1cccc(C)c1NC(=O)C1CCCN1C(=O)Nc1cccc(F)c1` (stereo not drawn) gave PKA-R2B act -3.4, PAFAH1B3 FP inh -2.6, PAFAH1B2 inh 3.2, pPAFAH inh -5.4, PKA-R1A act 2.0 and PAFAH2 inh 1.9.
For CCCN(CCC)CCNc1c(NC2CCN(C(=O)OCC)CC2)c(=O)c1=O the results were PKA-R2B act -5.4, PAFAH1B3 FP inh 2.6, PAFAH1B2 inh -1.5, pPAFAH inh 6.9, PKA-R1A act 1.9 and PAFAH2 inh -4.0.
For O=S1(=O)CCOC[C@H](Cc2ccccc2)N1Cc1ccc(F)cc1 the results were PKA-R2B act 2.0, PAFAH1B3 FP inh 5.0, PAFAH1B2 inh 32.7*, pPAFAH inh -8.5, PKA-R1A act -3.1 and PAFAH2 inh -0.1.
For CCN1C(=O)N(CC)C(O)(c2ccccc2)C1(O)c1ccccc1 (stereo not drawn) the results were PKA-R2B act 2.5, PAFAH1B3 FP inh 0.7, PAFAH1B2 inh 6.8, pPAFAH inh 0.3, PKA-R1A act 6.0 and PAFAH2 inh -2.4.
`COc1ccc(CC(=O)Nc2cc(F)ccc2F)cc1S(=O)(=O)N1CCOCC1` gave PKA-R2B act -3.5 and PKA-R1A act 2.9.
For COc1ccc(N(C(=O)c2cnccn2)C(C(=O)NCc2ccccc2)c2ccc(O)cc2)cc1 (stereo not drawn) the results were PKA-R2B act -16.8, PAFAH1B3 FP inh 4.5, PAFAH1B2 inh 4.5, pPAFAH inh 6.7, PKA-R1A act -3.9 and PAFAH2 inh 8.3.
`CN(C)c1ccc(N2C(=O)CC(c3ccccc3)CC2=O)cc1` gave PKA-R2B act -2.5, PAFAH1B3 FP inh 0.8, PAFAH1B2 inh 1.4, pPAFAH inh -0.9, PKA-R1A act -3.3 and PAFAH2 inh 0.4.
`COc1ccc2[nH]c(=O)c(-c3nnn(-c4ccc(Cl)nc4)n3)cc2c1` gave PKA-R2B act -10.3, PAFAH1B3 FP inh -2.6, PAFAH1B2 inh -2.5, pPAFAH inh 10.9, PKA-R1A act -10.3 and PAFAH2 inh 3.0.
Screening CCc1ccc(C2CC(c3ccc(C)cc3)Nc3nc(N)nn32)cc1 (stereo not drawn) returned PKA-R2B act 1.7, PAFAH1B3 FP inh 1.5, PAFAH1B2 inh 24.7*, pPAFAH inh -6.9, PKA-R1A act -5.0 and PAFAH2 inh 3.3.

Bioassay records (PubChem)
